High-throughput results: PubChem, Broad Institute
Sampled rows, rich in hits. Any-hit rate of the full collection: about 2.1%.
mut p53 react – re-activators of the mutant p53 pathway. SW480 PUMA-promoter luciferase, p53 mutant reactivation. activation, % at 9.98 µM. 28,000 tested, 1.5% active. AID 624151; in the data active = activation above about 52%
ID4 SMM – ID4 (human) binding; AID 624137; P47928; 31,000 tested, 1.2% active; small molecule microarray, Flag-ID4 binding, fluorescence F/B; calls only; call rule not given here;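 note: a binder raises fluorescence above local background on the spot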
The depositor's hits bear a star; i = inactive; x = no result shown.

SMILES	mut p53 react	ID4 SMM
NCC(=O)Nc1ccc(Br)cc1C(=O)c1ccccc1	113*	i
C=CC1CN2CCC3(C(=O)Nc4ccccc43)C2CC1/C(=C/OC)C(=O)OC (stereo not given)	7	x
CCc1ccc(NC2=NCCS2)cc1	61*	i
C=C1[C@@H](C)[C@H]2[C@H](Cc3ccccc3)NC(=O)[C@]23OC(=O)/C=C\[C@H](O)CCC[C@@H](C)C/C=C/[C@H]3[C@@H]1O	-68	x
CCCCC/C=C/C/C=C/C/C=C/C/C=C/CCCC(=O)Nc1ccc(O)cc1	-20	i
CN1CCN(CC(=O)Nc2ccc(Br)cc2C(=O)c2ccccc2)CC1	0	i
